An excerpt weighted towards active compounds, which were near 3.7% of everything screened.
WRN inhibitor: inhibitors of human WRN helicase | hit rate 0.46% among 360,000 | Potency, µM (doses to about 114 µM), without a hit: at the top dose activity change, negative = inhibition, usual class: inhibitors | WRN helicase unwinding, fluorescent forked duplex, kinetic; note: potency is the fitted concentration of half-maximal effect; % is set by controls: 0 for no effect and ±100 for the full control effect; nearly all actives have a fitted effect of over 55% in size
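WRN at 20 nM final was preincubated with compound for 15 min at room temperature; reaction started with 100 nM forked duplex oligonucleotide carrying fluorophore and quencher plus 2 mM ATP (final). Unwinding followed kinetically by red fluorescence (ex 525/em 598 nm).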
PI5P4Ka inh: PI5P4K alpha (human) kinase inhibition | hit rate 1.2% among 330,000 | P48426 | PI5P4Kalpha enzyme, ADP-Glo luminescence, 60 min; stronger effect = lower value | max response, %; active = max response of -50% or lower; inconclusive = between -30% and -50%; inactive = -30% or higher; note: value at the top dose of about 77 µM; % is set by controls: 0 for no effect and ±100 for the full control effect
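qHTS, 1536-well: enzyme/substrate mix, compound by pin tool, 5 microM ATP final; RT 60 min; ADP-Glo reagents 1 (45 min) then 2 (30 min); luminescence.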
PLK1 PBD inh: inhibitors of human PLK1 polo-box domain binding. Potency, µM, inactives show max response, negative = inhibition, hits mostly inhibitors. AID 720504. hit rate 2.8% among 360,000. P53350. Plk1 PBD binding of FITC phosphopeptide, fluorescence polarization; note: potency is the fitted concentration of half-maximal effect; series mostly up to about 57 µM; % is set by controls: 0 for no effect and ±100 for the full control effect; nearly all actives have a fitted effect of over 65% in size
FEN1 inhibitor: blocks human flap endonuclease 1; P39748; Recombinant FEN1 flap cleavage, fluorescence, 15 min; Potency, µM (titrated, usually from 114 µM), inactives show top-dose activity change, negative = inhibition, actives largely listed as inhibitors; hit rate 0.35% among 390,000; AID 588795; note: potency is the fitted concentration of half-maximal effect; % is set by controls: 0 for no effect and ±100 for the full control effect; nearly all actives have a fitted effect of over 65% in size
Target sequence (P39748 whole entry, looked up): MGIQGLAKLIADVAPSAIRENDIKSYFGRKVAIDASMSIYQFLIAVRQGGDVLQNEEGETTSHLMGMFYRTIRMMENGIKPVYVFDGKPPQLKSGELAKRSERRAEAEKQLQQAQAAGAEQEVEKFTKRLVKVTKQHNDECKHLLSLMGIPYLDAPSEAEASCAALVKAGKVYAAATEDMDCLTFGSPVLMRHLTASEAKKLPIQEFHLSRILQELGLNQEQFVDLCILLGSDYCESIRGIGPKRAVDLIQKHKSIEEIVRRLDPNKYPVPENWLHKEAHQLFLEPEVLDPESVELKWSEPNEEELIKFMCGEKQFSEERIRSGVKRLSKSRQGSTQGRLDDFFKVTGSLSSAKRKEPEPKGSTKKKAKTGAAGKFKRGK
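Compounds are tested as a concentration series against 10 nM FEN1; after a 15 min room-temperature preincubation, 50 nM substrate starts cleavage, with plate reads at 0 and 15 min. Normalized responses are fitted by a Hill equation.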
VDR inh: vitamin D3 receptor (human) inhibition; P11473; VDR-SRC2-3 peptide fluorescence polarization, 2 h; Potency, µM, for the others: max response, negative = inhibition, usual class: inhibitors; hit rate 0.93% among 400,000; note: potency is the fitted concentration of half-maximal effect; % is set by controls: 0 for no effect and ±100 for the full control effect
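VDR–SRC2-3 interaction, FP format. Cmpds 23 nl via pintool, brief spin, 2 h ambient incubation.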
TCR activator: activators of T cell receptors. 330,000 tested, under 10 active. primary human leukocytes, anti-CD3, IL-2 HTRF, 48 h. Potency, µM (highest dose often 9.22 µM), without a hit: at the top dose activation of IL-2 secretion, usual class: activators; note: % of control where 0% means no effect
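IL-2 produced over 48 hr by a-CD3 bead-stimulated primary human leukocytes exposed to compounds was detected with a homogeneous time-resolved FRET immunoassay, 665nm acceptor signal after 320nm excitation.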
* marks the source's active call; other numbers are inactive results; ? = inconclusive; / = no result given; [ ] = remark or other dose. Unless noted, calls come from the whole dose curve; as a rule, active = well fitted curve in the direction sought with a large enough effect; inconclusive = small, poorly fitted or top-dose-only effect, or another doubt; inactive = no such curve, though single readings can be large; an effect the other way counts as inactive or inconclusive.

SMILES	WRN inhibitor	PI5P4Ka inh	PLK1 PBD inh	FEN1 inhibitor	VDR inh	TCR activator
COc1cc2c(cc1O)C[C@H]1NCCc3cc4c(c-2c31)OCO4	?	-11	-7%	10µM*	-24%	8%
CCN1C(=O)/C(=C/c2ccc(N(CC)CC)cc2OC)C(=O)NC1=S	-14%	?	1.1µM*	12%	?	-6%
COC(=O)C(O)(c1c(C)[nH]n(-c2ccccc2)c1=O)C(F)(F)F (centres undefined)	-18%	1	24µM*	-7%	?	-3%
O=C(CCN1CCN(CCO)CC1)N1c2ccccc2Sc2ccc(C(F)(F)F)cc21	7%	-30	27µM*	0%	?	14%
C[CH2][Hg][S]c1ccccc1C(=O)O	-6%[11.6 µM]	22	2.7µM*	22µM*	79µM*	5%
O=C(c1ccccc1NS(=O)(=O)c1ccc(Br)cc1)N1CCOCC1	?	1	1%	-5%	-22%	6%
C[Se]C[C@H](N)C(=O)O	/	/	/	/	7%	/
CCN(CC)c1ccc(CC2C(=O)N(C)C(=O)N(C)C2=O)cc1	20µM*	-3	?	-28%	-14%	0%[46.1 µM]
Cc1cccc(-n2c(C)nc3ccc(Cl)cc3c2=O)c1	-24%	1	-3%	5%	2%	7%
CCn1c(O)c(/C=N/NC(=O)c2ccccc2)c(=O)[nH]c1=S	2%	?	2%	-3%	-12%	-3%
CNC(=O)Oc1cccc2c1OC(C)(C)C2	/	/	/	/	6%	/
O=C(CI)c1ccc(Cl)cc1	/	/	/	-1%	/	/
Cc1c(C(=O)c2ccc3ccccc3c2)c2cccc3c2n1[C@H](CN1CCOCC1)CO3	/	/	/	/	-2%	/
CC[C@H](Oc1ccc(Cl)cc1)C(=O)OC1C[C@H]2CC[C@@H](C1)N2C (some centres undefined)	/	/	/	/	-2%	/
CCOP(=S)(OCC)Oc1cc(C)oc(=O)c1Cl	-24%	-24	4.7µM*	16%	28µM*	-4%
COc1ccc(-c2nc(CN3C(=O)CN=C(c4ccccc4)c4cc(Cl)ccc43)c(C)o2)cc1	/	/	/	3%	17%	/
Cc1cc(Cc2c(O)[nH]c(=S)[nH]c2=O)ccc1OC(C)C	-12%	?	27µM*	-23%	79µM*	-1%
COC(=O)c1ccc(N=C(c2ccccc2)c2c(O)n(C)c(=O)n(C)c2=O)cc1	3%	-5	-8%	2%	-10%	-1%
C=C1C(O)C2OC3(CCC(/C=C/C(C)C4CC(C)=CC5(OC(CC(C)(O)C(=O)O)CCC5O)O4)O3)CCC2OC1C(O)CC(C)C1OC2(CCCCO2)CCC1C (centres undefined)	/	/	/	/	13%	/
C[N+](C)(C)CCCCCCCCCC[N+](C)(C)C	2%	2	1%	?	0%	1%
CC(C)(C)NC[C@H](O)c1cc(Cl)c(N)c(Cl)c1	/	/	/	/	-2%	/
CC1CC[C@@]2(OC1)O[C@@H]1[C@@H](O)[C@H]3C4CC[C@H]5C[C@@H](O[C@@H]6O[C@H](CO)[C@H](O[C@@H]7O[C@H](CO)[C@@H](O)[C@H](O[C@@H]8OC[C@@H](O)[C@H](O)[C@H]8O)[C@H]7O[C@@H]7O[C@H](CO)[C@@H](O)[C@H](O[C@@H]8O[C@H](CO)[C@@H](O)[C@H](O)[C@H]8O)[C@H]7O)[C@H](O)[C@H]6O)[C@H](O)C[C@]5(C)C4CC[C@]3(C)[C@H]1[C@@H]2C (some centres undefined)	/	/	/	/	-10%	/
O=C1NC(=S)N(c2ccc(Br)cc2)C(=O)/C1=C/N1CCN(C(=O)c2ccco2)CC1	-30%	?	?	-17%	?	3%
CCCCCCCCCCCCCCCC[n+]1ccccc1	-3%	-13	0%	79µM*	-5%	0%
Cc1cccc(-n2c(/C=C/c3c[nH]c4ccccc34)nc3ccccc3c2=O)c1	/	/	/	10%	2%	/

Compound activity deposited in PubChem BioAssay by National Center for Advancing Translational Sciences (NCATS).
